Reference: the supplement of paper PMC10681739

Each sequence was assayed against T1, ETS1 (UniProt P14921) (assay: ETS1 binding intensity (PBM fluorescence), ETS1 alone (arbitrary fluorescence units); higher = stronger binding). Conditions: ETS1 concentration 1 nM; RUNX1 concentration 0 nM.
T1 sequence: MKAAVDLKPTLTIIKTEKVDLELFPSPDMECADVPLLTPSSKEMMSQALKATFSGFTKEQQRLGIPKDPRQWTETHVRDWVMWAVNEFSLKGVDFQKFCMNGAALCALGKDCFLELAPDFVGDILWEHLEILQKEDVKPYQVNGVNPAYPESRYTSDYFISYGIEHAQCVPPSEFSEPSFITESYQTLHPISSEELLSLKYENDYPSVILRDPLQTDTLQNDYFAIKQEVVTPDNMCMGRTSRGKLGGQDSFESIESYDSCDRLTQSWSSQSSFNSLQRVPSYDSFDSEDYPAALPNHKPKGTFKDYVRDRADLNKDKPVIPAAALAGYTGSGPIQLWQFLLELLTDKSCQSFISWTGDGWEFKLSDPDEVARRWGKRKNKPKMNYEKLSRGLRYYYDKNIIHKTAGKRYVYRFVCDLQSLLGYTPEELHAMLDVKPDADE
Work on TACAATTCGCACCGGAACTTGCGGCCCGGCTTCATT yielded an ETS1 binding intensity of 3630.
For TATGGCGGGCAGGAAGTGCGGGTGCGCGCCTGCGCA, the ETS1 binding intensity was 4640.
For GACCTGCCTTCCGGCCTCCGTCACATGACCGCACAG, the ETS1 binding intensity was 556.
AGCAACAACAAAGGAAGTGGCGGCCGCAGGGGGAGG was tested, and the ETS1 binding intensity was 1320.
Work on TATGTGTTTTAGGCAGGATGTGGGTTTTAGTCTTTC yielded an ETS1 binding intensity of 8060.
Sequence AGGACCTAACACTCAGGAAGTGGTCAACCTTGCTGC has an ETS1 binding intensity of 2760.
Sequence CCAAAAACCCCAGGAGGATGTGGTGAGGAGGGAAGG has an ETS1 binding intensity of 1110.
For AGGTTGAAAGCACTTCCGCTGCGGCCCCCGTAGGAA, the ETS1 binding intensity was 3040.
For CTCACTCATCTGACTTCCTGCGGTTTACGACAACAG, the ETS1 binding intensity was 1200.
In the case of TACACTCCCACATCCGCTGCGGCGCAACTCACAACA, the ETS1 binding intensity is reported as 969.
GTATCACTTCCTGTTTTCCTCTGTGGCTTACTGCTG gave an ETS1 binding intensity of 3310.
CAGCTGCTGACAGGAAAACCACAGTGGAAGGGGAAG was tested, and the ETS1 binding intensity was 848.
In the case of TCAATAAGACAGGATGTTCTCCAACCGCATTAAGCT, the ETS1 binding intensity is reported as 3270.
GCCGCCTCTTCCTGTGTTGCAAACCACAGGTCCACC showed an ETS1 binding intensity of 1250.
With TTAGATGTGCCTACATCCTGACCTCAAAAACCTCTG the ETS1 binding intensity was 561.
In the case of AAAGTTGTATAGTGAGGATGTGGTCAAGAACTCACC, the ETS1 binding intensity is reported as 577.
With AATATCCTGTATGTCATGCTTAAAAAGCCACAAAAC the ETS1 binding intensity was 547.
For TTTACAGGAAATATCCAGAACAGGTAAACCCACAGA, the ETS1 binding intensity was 778.
With GCTCAAGTACCGGAAAGGCCCGCAGAAAGAAGGGCA the ETS1 binding intensity was 1400.
With AGATCAACTTCCACATCCGGTGGTAACAGGGCCCTA the ETS1 binding intensity was 5380.
Sequence CTACCCTCCCTCTTCCTGTGGTTTCTCAAACATGTC has an ETS1 binding intensity of 729.
Work on TCTTGCCCGGGTCGGAAATGGTGGTCACGAGCGCTT yielded an ETS1 binding intensity of 1110.
Work on ACAGGCTGTCTGCTTCCGTCAGCGGTTATTCCCTTG yielded an ETS1 binding intensity of 523.
Sequence GCCCGGAAGCGCGACGCTGGAGCTGCGGGGTTACCA has an ETS1 binding intensity of 773.
Sequence AACCTCCGACTTCCGGCCGCGCAGCGGTGGGCTGAG has an ETS1 binding intensity of 3900.
GCACTCATTTCCTGTCCCCTGTGGTTTAAAGGTTTT was tested, and the ETS1 binding intensity was 1990.
TCGCCCGCCGCTTCCTGTCGCGGCGCCGCAGAGGCC was tested, and the ETS1 binding intensity was 1740.
Work on GGACTTCCTGAAGCCAGATCGGTTTACCACAGTCAG yielded an ETS1 binding intensity of 413.
Sequence TCAGGGGTGGGAGGAAGTGGTTAGGATCAGCCTGGG has an ETS1 binding intensity of 1910.
CCCTCCTCTTTCGTTTCCTAACCGCAAATTCCATCA showed an ETS1 binding intensity of 487.
GCTGATAAAACAGGATGTGGTAAAGAAGCCGGCCAA showed an ETS1 binding intensity of 5160.
Sequence CTCCGCCAGCCACCGGAACTGCGGCCCAGCAAAAAG has an ETS1 binding intensity of 2590.
For ACCCTTCCTGGAGCATTGTCGCAGCAACCACAACAG, the ETS1 binding intensity was 457.
TGGCGGGAGAACTTCCCCCTGTGCGGTCGCGACGTG was tested, and the ETS1 binding intensity was 444.
For TGCAGTCGTGAAAAAGGAAGTGGTTAAAGTGGATAC, the ETS1 binding intensity was 2880.
GGGGGAGTTTTCGGAAGCGCTAACCGCGTTGGGGCC gave an ETS1 binding intensity of 365.
CCGGTCCTGACCGGAAGCGGTAACCGTCACTCCTTC gave an ETS1 binding intensity of 21100.
For AACAGCTTCCGGCACGGGGGCTGTGGTTGTGTTGGA, the ETS1 binding intensity was 670.
In the case of GAAGGCGGTTCCGGTTCGCGGCGGTTCCCGGGTTTT, the ETS1 binding intensity is reported as 515.
Work on ATGGCGGAGCGGAAGTCCCAGCCACAACGCGAAAAG yielded an ETS1 binding intensity of 3810.
